# Whole data set: some 33,000 sequences, median “E-score (-0.5 to 0.5)” near -0.036, cut for the highest 2% near 0.37. The full list was thinned out, with the highest values kept by preference.
# Target: T1, Yer064c (UniProt P40041)
# T1 sequence: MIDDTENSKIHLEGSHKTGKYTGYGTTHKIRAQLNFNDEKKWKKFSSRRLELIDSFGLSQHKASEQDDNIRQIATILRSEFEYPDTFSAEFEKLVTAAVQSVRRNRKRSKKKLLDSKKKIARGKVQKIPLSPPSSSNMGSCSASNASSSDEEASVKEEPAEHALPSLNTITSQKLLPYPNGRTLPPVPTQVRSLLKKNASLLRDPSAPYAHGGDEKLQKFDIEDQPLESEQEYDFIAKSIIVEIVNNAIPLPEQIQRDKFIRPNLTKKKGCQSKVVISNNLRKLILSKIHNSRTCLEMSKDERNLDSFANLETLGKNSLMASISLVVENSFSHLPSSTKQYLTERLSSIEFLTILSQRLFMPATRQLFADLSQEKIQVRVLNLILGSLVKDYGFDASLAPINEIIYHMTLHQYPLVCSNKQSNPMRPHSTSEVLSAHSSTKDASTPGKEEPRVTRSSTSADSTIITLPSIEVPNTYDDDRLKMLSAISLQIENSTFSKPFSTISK
# Test: PBM E-score (8-mer binding enrichment) (E-score (-0.5 to 0.5)); higher = stronger / more preferred TF binding
# Details: protein concentration: 200 nM; construct: GST-full length
# Protocol: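 Universal 'all 10-mer' protein binding microarrays (Agilent AMADID 015681) probed with GST-tagged S. cerevisiae TFs (full-length or DBD) made by in vitro transcription/translation (PURExpress), about 100-200 nM. Bound TF was detected with fluorescent anti-GST. Each ungapped 8-mer (which stands for itself and its reverse complement) is scored by the PBM enrichment score (E-score), a modified Wilcoxon-Mann-Whitney statistic from -0.5 to +0.5, computed with the Universal PBM Analysis Suite. Scale: above 0.35 generally sequence-specific binding.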
row,Sequence,PBM E-score
1,AAAGACTA,0.392
2,GGGACACA,0.0557
3,GAATAGTC,0.38
4,CAAGCCGG,-0.108
5,ACCTCCTA,-0.134
6,CTATCATC,-0.0157
7,GATAGTCA,0.476
8,GGCGCGAA,-0.0884
9,ATACTAAT,0.174
10,AGCGTCCG,-0.131
11,AGTTCATG,0.215
12,GCGTAGAA,-0.12
13,GAGAGTAA,0.0863
14,CGTCAAAA,-0.0525
15,CCTTTCTA,-0.251
16,ACAGAAGG,-0.0367
17,AAGAGTCA,0.489
18,CTTAGTCA,0.483
19,ACGGATAA,-0.0519
20,GGACTCCA,0.176
21,CGATGTGA,0.103
22,ATCAATCA,0.381
23,AGTTAGTG,0.0232
24,AGCCGGCA,-0.176
25,AAGTCAGT,0.362

row,Sequence,PBM E-score
1,AACTCTCG,-0.105
2,GGGTCGAA,0.0364
3,ATTTTGCG,0.00719
4,ATATAGTC,0.403
5,ATTGACTC,0.445
6,ATTCAGTC,0.341
7,GGCTAGAA,0.00723
8,AGTGAGAG,-0.0545
9,CGGTTCAG,-0.212
10,GATGTGGA,0.0614
11,AATTCACC,-0.0422
12,TCTCATCA,0.115
13,TAGACTGA,0.122
14,AGTCCTAA,0.366
15,TACTTCTA,0.0324
16,AACTCGAC,0.0909
17,GAGAGTCC,0.256
18,CGGTAGAG,-0.118
19,CTGATTAA,0.405
20,CCTCATCC,-0.323
21,AACCGCTA,-0.169
22,AATGATTG,0.358
23,ACTCACTA,0.346
24,ACGATTCG,0.0252
25,CAATGGTC,0.183

row,Sequence,PBM E-score
1,CTAGTCCA,0.109
2,ACGACTTC,0.324
3,ATTTGAGG,-0.0184
4,ACGGGCCT,-0.363
5,CGTCACTC,-0.0803
6,CTGAGTTC,0.104
7,GGAGACAA,-0.173
8,AACTAATC,0.15
9,AAGTCGCA,0.257
10,AAATCATG,0.385
11,CCCTTGAA,-0.0587
12,CTGAGTAC,0.291
13,ACGACTGC,0.19
14,AATCTGAC,0.23
15,CACGTGTA,-0.0349
16,CGGCGAGC,-0.108
17,AGACTAGA,0.276
18,CCTTAGTA,-0.0218
19,CGGTATAC,-0.119
20,GGCCTACA,-0.0963
21,CGGTCACC,-0.0952
22,GCTCATAA,0.136
23,CTCGAGTC,0.37
24,CTAGTCTC,0.278
25,GGTAGTAA,0.0578

row,Sequence,PBM E-score
1,AAATCACC,0.328
2,ACCAAGAG,-0.00272
3,GCGCCATA,-0.26
4,AGTCTTCC,0.432
5,CAGGGGGC,-0.337
6,GAGACTAA,0.413
7,AAACTAAG,0.175
8,ACTCACAT,0.35
9,AACGGGAT,-0.185
10,GTCAGTGA,0.31
11,CAGAGTCG,0.324
12,TCGACGAA,-0.00207
13,GATGAGTA,0.429
14,CCGACAAA,-0.0238
15,ACTGAGTA,0.28
16,AATCATGA,0.43
17,ATCATGAT,0.378
18,AAGACTAG,0.338
19,GGTATCAA,0.0678
20,TAACTCAA,0.263
21,ACGACTAT,0.401
22,ATGAAAGG,-0.0528
23,CGCGAGTC,0.405
24,ATTCGTGG,0.186
25,ATTGACGA,0.188

row,Sequence,PBM E-score
1,GACTACGC,0.391
2,AAGGCAGG,-0.192
3,ATCCACTC,-0.0532
4,TAAACCAA,-0.0214
5,AACTATAC,0.172
6,GAGAACGA,-0.0613
7,AAGGAGTA,0.0121
8,CACGACGA,0.044
9,AGGTAGTC,0.407
10,CATAGGCC,-0.158
11,ATGTAAGC,-0.0792
12,ATGCCAAG,-0.0388
13,CATTAGTC,0.421
14,ACTCAGAG,0.302
15,CACTAAGC,0.1
16,ATCATACA,0.236
17,CCGACTTC,-0.0761
18,CTGGACAG,0.0136
19,AACGTAAT,0.023
20,GACTCGCA,0.414
21,AGGGATAA,0.093
22,ATGTACTG,0.0673
23,AACTGGCT,-0.28
24,GACGTCGA,-0.14
25,GACTCCCC,0.405

row,Sequence,PBM E-score
1,TACTAATA,-0.1
2,CCAAGCTC,-0.22
3,CTAATCGC,0.128
4,ACCATGAT,0.217
5,ATTAGTCC,0.373
6,GTTATCAA,0.041
7,CGACTCCG,0.332
8,CATCTACG,0.104
9,GCACTCAC,0.0283
10,AAGACCAG,-0.0791
11,ACCACTTG,-0.0296
12,GGTCAGTA,-0.0314
13,ACTCAGTC,0.411
14,CCAGTCGA,0.00412
15,CTGATTGC,0.274
16,CGAGTCGC,0.383
17,AACTCATA,0.275
18,GGTCATTA,-0.0121
19,AGTCAAAT,0.412
20,ATGGCTCA,0.422
21,GGTCCATA,-0.194
22,CGAGTCAG,0.46
23,AGTGACAA,0.0598
24,CGTCGTGA,0.0738
25,CACTATGC,0.0417

row,Sequence,PBM E-score
1,AACGGCTT,-0.309
2,GCTATGAC,0.307
3,GGTCAATA,0.108
4,ATAGTCTG,0.177
5,ATGAGTAG,0.308
6,ATGACTTC,0.469
7,GTTAGTGA,0.171
8,AATCATGG,0.42
9,CACGACAC,-0.043
10,CTAATTAG,0.175
11,CATAGTCG,0.374
12,CCCCCCAA,-0.315
13,ACGCGACG,-0.164
14,GCGTTGCC,-0.252
15,CCGTTTGA,0.0399
16,CCTAATTA,-0.151
17,CTCTGTCC,-0.14
18,ATTTCATA,-0.0227
19,CACTACGC,-0.197
20,GGTTGGGA,0.00893
21,CGTCGCAG,-0.031
22,CAACGTAC,-0.0947
